Assay [1] has as its target Cytochrome P450 3A4 (Homo sapiens) (UniProt P08684). The experiment in a line: qHTS Assay for Inhibitors and Substrates of Cytochrome P450 3A4 (AID 884). For activity change, negative = inhibition: % is set by controls: 0 for no effect and ±100 for the full control effect. Note: nearly all actives have a fitted effect of over 50% in size. Note: potency is the fitted concentration of half-maximal effect. The method, boiled down: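 Luminescent readout of luciferin produced by CYP3A4 (20 nM) dealkylation of Luciferin-PPXE, 25 uM (its KM). NADPH-driven reaction ran 60 min at RT after 10 min compound preincubation; data scaled to 57 uM ketoconazole as 100% inhibition.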
For orientation: Quantitative high-throughput screening tests each substance at several concentrations.

The target is the same in assay [2]. Description: qHTS Assay for Activators of Cytochrome P450 3A4 (AID 885). Note: nearly all actives have a fitted effect of over 65% in size. Note: potency is the fitted concentration of half-maximal effect. The method, boiled down:
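Using 20nM recombinant human CYP3A4 in potassium phosphate (200mM), substrate Luciferin-PPXE at 25uM, luminescent luciferin detection followed a 60-min RT NADPH reaction; data scaled to 57 uM ketoconazole.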

The nature of assay [3]: Confirmation and Secondary Assay for Modulators of Hemoglobin Beta Chain Splicing at IVS2 654 locus (AID 910).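 Note: HeLa cells stably carrying EGFP split by mutant beta-globin IVS2-654 intron; % of control where 0% means no effect.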 The essentials: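 HeLa cells stably expressing EGFP interrupted by β-globin IVS2-654 intron, seeded overnight in Opti-MEM/2% FCS, then treated 2 days at 37 °C. Restored splicing read as total peak GFP intensity per well by laser scanning cytometry (488 nm excitation, 500–520 nm emission); 500 nM antisense PNA as control.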

A short description of assay [4]: Confirmation and Secondary Assay for Modulators of Hemoglobin Beta Chain Splicing at IVS2 705 locus (AID 930).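 Note: HeLa cells stably expressing the EGFP-705 splicing reporter; GFP fluorescence per well restored by corrected splicing of the IVS2-705 intron in EGFP; % of control where 0% means no effect.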 The essentials: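 Secondary splice-site specificity test uses HeLa expressing CMV-driven EGFP interrupted by IVS2-705; cells were treated 2 days at 37C with 500 nM antisense PNA as positive control.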
Assay [5] in a line: qHTS Assay for Lipid Storage Modulators (AID 1519; calls by dose curve; for activity change, negative = inhibition: % is set by controls: 0 for no effect and ±100 for the full control effect). As to conditions: Drosophila S3 cells, BODIPY lipid droplet/cell ratio, laser cytometry, cells loaded with oleic acid; for activity change, negative = inhibition: at 57.5 µM (top of the series). The method, boiled down: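 Cells seeded at 5,000 per well were treated with compounds over a concentration series and loaded with oleic acid (400 uM, as added). Lipid droplet fluorescence (488 nm excitation, 500-530 nm channel) was read by laser-scanning cytometry and normalized to 20 uM Triacsin C.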

The target in assay [6] is Ubiquitin carboxyl-terminal hydrolase 1 (Homo sapiens) (UniProt O94782). The experiment in a line: Inhibitors of USP1/UAF1: Pilot qHTS (AID 504865).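 Note: rhodamine fluorescence freed from ubiquitin-rhodamine substrate followed over time; top concentration of the series differs between compounds; % is set by controls: 0 for no effect and ±100 for the full control effect; nearly all actives have a fitted effect of over 35% in size.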 The essentials:
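Enzyme-free wells gave the negative control, while test wells held 1nM USP1/UAF1 preincubated with compound for 15 min at room temperature. Ub-Rho at 150nM final started the reaction, and fluorescence at 480/540 nm was recorded kinetically.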

Assay [7] addresses DNA dC->dU-editing enzyme APOBEC-3G (Homo sapiens) (UniProt Q9HC16). The experiment in a line: qHTS for inhibitors of Vif-A3G interactions: Validation (AID 588379). Note: 0% is about no effect. The method, boiled down:
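Yellow fluorescence (Ex 488, Em 500-530) of Vif-coexpressing HeLa A3G-eYFP cells, scanned by Acumen cytometer, reports blocked A3G degradation. Cells plated at 700/well overnight at 37 deg C before compound addition, then a further overnight compound incubation at 37 deg C.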

Assay [8] addresses Luciferin 4-monooxygenase (Photinus pyralis) (UniProt P08659). The experiment in a line: Biochemical firefly luciferase enzyme assay for NPC (AID 624030).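 Note: purified P. pyralis luciferase at 10 nM with luciferin and ATP substrate; 0% = DMSO and -100% = full luciferase inhibition by PTC124 control; nearly all actives have a fitted effect of over 70% in size.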 The essentials:
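Purified P. pyralis luciferase at 10 nM in 50 mM Tris Acetate (final), luminescence read within 5 minutes of enzyme addition to compounds. Activity normalised to PTC124 versus DMSO; concentration-response curves classed by r2, magnitude and activity.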

Setting [9] is: measured here: cell count channel max response.
[10] abbreviates: measured here: lipid channel max response.

The structures appear in SMILES notation. Inconclusive results are not listed. Calls of active or inactive are those of the source. Unless noted, calls come from the whole dose curve; as a rule, active = well fitted curve in the direction sought with a large enough effect; inconclusive = small, poorly fitted or top-dose-only effect, or another doubt; inactive = no such curve, though single readings can be large; an effect the other way counts as inactive or inconclusive.

Chain of Ubiquitin carboxyl-terminal hydrolase 1 (Homo sapiens) (O94782 whole entry, looked up): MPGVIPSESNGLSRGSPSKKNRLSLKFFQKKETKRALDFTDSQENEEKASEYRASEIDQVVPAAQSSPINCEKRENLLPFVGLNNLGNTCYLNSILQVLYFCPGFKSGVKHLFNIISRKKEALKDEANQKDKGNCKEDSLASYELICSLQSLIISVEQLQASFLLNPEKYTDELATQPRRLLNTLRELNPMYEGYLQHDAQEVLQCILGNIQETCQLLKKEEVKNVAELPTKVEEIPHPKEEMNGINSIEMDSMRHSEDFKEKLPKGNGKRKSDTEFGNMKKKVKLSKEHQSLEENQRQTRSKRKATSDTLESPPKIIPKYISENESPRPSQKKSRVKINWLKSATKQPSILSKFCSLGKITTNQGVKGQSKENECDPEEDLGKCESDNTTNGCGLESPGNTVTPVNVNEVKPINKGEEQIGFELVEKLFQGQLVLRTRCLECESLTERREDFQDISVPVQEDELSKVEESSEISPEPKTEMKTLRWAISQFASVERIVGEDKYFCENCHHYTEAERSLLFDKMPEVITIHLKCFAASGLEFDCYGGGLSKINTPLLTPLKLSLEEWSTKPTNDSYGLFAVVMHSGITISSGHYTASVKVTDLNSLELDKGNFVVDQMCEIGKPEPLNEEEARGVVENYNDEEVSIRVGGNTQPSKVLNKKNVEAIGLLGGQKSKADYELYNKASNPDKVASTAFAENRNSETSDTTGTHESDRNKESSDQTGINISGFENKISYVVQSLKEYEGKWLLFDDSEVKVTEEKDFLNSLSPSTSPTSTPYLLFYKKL
Chain of DNA dC->dU-editing enzyme APOBEC-3G (Homo sapiens) (Q9HC16 whole entry, looked up): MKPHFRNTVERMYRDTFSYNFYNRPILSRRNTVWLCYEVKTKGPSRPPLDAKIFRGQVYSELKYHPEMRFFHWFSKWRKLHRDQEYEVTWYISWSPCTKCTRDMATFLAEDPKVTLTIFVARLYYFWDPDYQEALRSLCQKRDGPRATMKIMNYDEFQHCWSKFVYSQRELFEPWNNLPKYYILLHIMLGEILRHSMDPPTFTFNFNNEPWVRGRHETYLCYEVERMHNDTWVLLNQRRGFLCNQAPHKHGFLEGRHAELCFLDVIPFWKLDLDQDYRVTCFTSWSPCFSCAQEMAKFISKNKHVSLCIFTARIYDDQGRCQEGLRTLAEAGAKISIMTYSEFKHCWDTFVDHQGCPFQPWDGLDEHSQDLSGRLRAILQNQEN
Chain of Cytochrome P450 3A4 (Homo sapiens) (P08684 whole entry, looked up): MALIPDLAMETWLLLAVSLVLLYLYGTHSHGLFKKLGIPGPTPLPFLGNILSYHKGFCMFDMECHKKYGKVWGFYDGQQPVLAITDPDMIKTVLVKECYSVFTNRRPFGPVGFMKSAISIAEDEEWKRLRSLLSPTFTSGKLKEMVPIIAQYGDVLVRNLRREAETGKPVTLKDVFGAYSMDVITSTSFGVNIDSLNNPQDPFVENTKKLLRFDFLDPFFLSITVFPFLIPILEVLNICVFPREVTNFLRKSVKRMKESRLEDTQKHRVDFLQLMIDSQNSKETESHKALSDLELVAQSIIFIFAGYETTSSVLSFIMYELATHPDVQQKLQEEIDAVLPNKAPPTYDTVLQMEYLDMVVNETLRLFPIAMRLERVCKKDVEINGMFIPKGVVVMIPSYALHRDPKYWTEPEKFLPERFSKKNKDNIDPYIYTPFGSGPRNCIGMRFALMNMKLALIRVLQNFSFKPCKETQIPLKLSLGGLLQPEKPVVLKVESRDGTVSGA
Chain of Luciferin 4-monooxygenase (Photinus pyralis) (P08659 whole entry, looked up): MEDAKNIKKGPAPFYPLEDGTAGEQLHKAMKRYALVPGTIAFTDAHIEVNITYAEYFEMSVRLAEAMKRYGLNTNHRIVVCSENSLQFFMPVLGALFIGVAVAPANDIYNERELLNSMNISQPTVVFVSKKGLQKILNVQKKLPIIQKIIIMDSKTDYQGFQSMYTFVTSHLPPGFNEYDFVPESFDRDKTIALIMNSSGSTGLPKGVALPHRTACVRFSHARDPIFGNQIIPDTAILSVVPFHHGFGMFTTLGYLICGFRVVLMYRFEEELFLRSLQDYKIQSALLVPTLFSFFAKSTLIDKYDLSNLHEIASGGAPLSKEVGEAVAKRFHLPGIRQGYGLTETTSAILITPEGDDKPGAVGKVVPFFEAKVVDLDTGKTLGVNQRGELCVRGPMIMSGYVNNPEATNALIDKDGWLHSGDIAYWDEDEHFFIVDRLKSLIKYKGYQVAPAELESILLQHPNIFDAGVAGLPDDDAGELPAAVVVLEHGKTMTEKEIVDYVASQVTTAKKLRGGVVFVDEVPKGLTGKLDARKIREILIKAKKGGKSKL

In the case of `COc1ccc(/C=C/C(=O)c2ccc(O)cc2O)cc1OC`, the Potency in assay [1] is 1.26 µM (active). Further, the Potency result in assay [2], in assay [3], in assay [4] and in assay [6] was “inactive” each time. Moreover, in assay [5], the activity change, negative = inhibition is -12.3% (inactive). Moreover, the max response in assay [5] (setting [9]) is -8.55%; in assay [5] (setting [10]), -18.6%.
As to `CC(C)CCCC(C)C1CCC2C3CC=C4CC(O)CCC4(C)C3CCC12C` (configuration not stated), the Potency result in assay [1] and in assay [6] was “inactive” throughout. For the same compound, the activity change, negative = inhibition in assay [5] was 7.38% (inactive). Further, the max response came out at 5.9% in assay [5] (setting [9]) and 12% in assay [5] (setting [10]). Also, the result in assay [7] was inactive.
On to `COc1ccc2c(c1)[C@]1(C)CCC(=O)C[C@H]1CC2`, for which, in assay [1], the Potency was 3.16 µM (active). Also, the Potency entry in assay [2], in assay [3], in assay [4] and in assay [6] was “inactive” in each case. For the same compound, the activity change, negative = inhibition in assay [5] is 8.23% (inactive). For the same compound, the max response was -1.73% in assay [5] (setting [9]) and 6.33% in assay [5] (setting [10]).
Turning to `C/C=C(/C)C(=O)OC1Cc2c(ccc3ccc(=O)oc23)OC1(C)C` (configuration not stated), the Potency entry in assay [1], in assay [3], in assay [4] and in assay [6] was “inactive” in each case. Besides, the Potency in assay [2] was 15.8 µM (active). Besides, the activity change, negative = inhibition in assay [5] was 2.21% (inactive). The max response was 9.88% in assay [5] (setting [9]) and 14.5% in assay [5] (setting [10]).
For the compound `O=C(O)C(O)C(O)C(O)C(O)C(=O)O` (configuration not stated), the Potency entry in assay [1], in assay [3], in assay [4], in assay [6] and in assay [8] was “inactive” each time. Moreover, in assay [5], the activity change, negative = inhibition is 5% (inactive). Besides, the max response in assay [5] (setting [9]) was 3.45%; in assay [5] (setting [10]), 13%.
As to `COC1OC2COC(c3ccccc3)OC2C(O)C1O` (configuration not stated), the Potency entry in assay [1] and in assay [6] was “inactive” throughout. Further, the activity change, negative = inhibition in assay [5] is 1.99% (inactive). For the same compound, the max response in assay [5] (setting [9]) is 4.47%; in assay [5] (setting [10]) it was 4.04%. In addition, the outcome in assay [7] was inactive.
Consider `C=C[C@](C)(O)CCC1C(=C)CCC2[C@@](C)(CO)CCC[C@@]12C` (some centres not stated), for which the Potency in assay [1] is 2.51 µM (active). Also, the Potency result in assay [2], in assay [3], in assay [4] and in assay [6] was “inactive” each time. Besides, the activity change, negative = inhibition in assay [5] was 2.53% (inactive). The max response was -1.43% in assay [5] (setting [9]) and 3.55% in assay [5] (setting [10]).
Turning to `CCCCCC(=O)Cc1cc(O)cc(O)c1C(=O)Oc1cc(CC(=O)CCCCC)c(C(=O)O)c(OC)c1`, in assay [1], the Potency is 15.8 µM (active). For the same compound, the Potency entry in assay [2], in assay [3], in assay [4] and in assay [6] was “inactive” each time. The activity change, negative = inhibition in assay [5] is 4.27% (inactive). In addition, the max response in assay [5] (setting [9]) worked out at 7.66%; in assay [5] (setting [10]), 16.1%.
As to `O=C(O)CCCCC1SCC2NC(=O)NC21` (configuration not stated), the Potency entry in assay [1], in assay [3], in assay [4], in assay [6] and in assay [8] was “inactive” each time. In addition, the activity change, negative = inhibition in assay [5] is 0.834% (inactive). Besides, the max response in assay [5] (setting [9]) was found to be 11.8%; in assay [5] (setting [10]) it was 16%.
Turning to `Nc1ncnc2c1ncn2C1CC(O)C(CO)O1` (configuration not stated), the Potency result in assay [1], in assay [3], in assay [4] and in assay [6] was “inactive” in each case. For the same compound, the activity change, negative = inhibition in assay [5] was -2.62% (inactive). Besides, the max response in assay [5] (setting [9]) was -5.57%; in assay [5] (setting [10]), -5.3%. Also, the call in assay [7] was inactive.
On to `CCOC(=O)c1c(C)cc(O)cc1O`, for which, in assay [1], the Potency was 25.1 µM (active). For the same compound, the Potency entry in assay [2], in assay [3], in assay [4] and in assay [6] was “inactive” throughout. The activity change, negative = inhibition in assay [5] is 13% (inactive). Besides, the figures for the max response in assay [5] (setting [9]) and in assay [5] (setting [10]) were -2.16% and 14.3%, respectively.
For the compound `NCC1O[C@@H](O[C@@H]2C(O)[C@H](O[C@H]3OC(CO)C(O)C(N)C3O)[C@@H](N)C[C@H]2N)C(N)C(O)C1O` (some centres not stated), the Potency entry in assay [1], in assay [3], in assay [4], in assay [6] and in assay [8] was “inactive” throughout. The activity change, negative = inhibition in assay [5] was 5.31% (inactive). Moreover, the max response was found to be 20.8% in assay [5] (setting [9]) and 32.5% in assay [5] (setting [10]).
